Test [1] can be described thus: yeast TOR pathway RPL19A-GFP modulators, primary screen, cell-based, S. cerevisiae, multiplex flow cytometry (AID 1862; in the data active = percent of DMSO control GFP below about 86%;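 also: lower values mimic rapamycin by blocking the RPL19A rise seen in DMSO cells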). Conditions: S. cerevisiae RPL19A-GFP strain, flow cytometry fluorescence, 3 h; at 10 µM; stronger effect = lower value. (A flow cytometer gives signals particle by particle.)
Test [2] is described as follows: modulators of MEP2-GFP levels in yeast, primary screen, S. cerevisiae, multiplex flow cytometry (AID 1867;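 active = GFP response, as percent of the DMSO control, above the screen-wide mean plus 3 SD, about 139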;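 also: median GFP channel fluorescence of barcode-gated MEP2-GFP cells measured by flow cytometry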). Conditions: S. cerevisiae MEP2-GFP strain, 3 h, at 10 µM, stronger effect = higher value, 100% means same as DMSO wells.
The nature of test [3]: modulators of CIT2-GFP expression in yeast, primary screen, S. cerevisiae, GFP fusion, multiplex flow cytometry (AID 1870;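 active = percent response above a set limit, the screen-wide mean plus 3 SD, cut at about 130% in these data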;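 also: barcoded CIT2-GFP strain pooled with four other GFP strains with rapamycin as positive control; median GFP fluorescence per well over plate mean of DMSO wells so 100% = DMSO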). Particulars: 3 h, at 10 µM, stronger effect = higher value.
Test [4] is described as follows: modulators of LAP4-GFP expression in yeast, primary screen, S. cerevisiae, multiplex flow cytometry (AID 1873;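 active = GFP signal, as percent of the solvent control, above the screen mean plus 3 SD, about 149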). Conditions: 3 h, at 10 µM, stronger effect = higher value.
A short description of test [5]: modulators of AGP1-GFP expression in yeast TOR pathway, primary screen, cell-based, multiplex flow cytometry, S. cerevisiae (AID 1887;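 active = GFP signal above the screen-wide mean plus 3 SD, that is over about 124.5% of the solvent control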;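 also: AGP1-GFP fusion strain of S. cerevisiae within a five-strain barcoded multiplex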). Conditions: 3 h, at 10 µM, stronger effect = higher value.
A short description of test [6]: inhibitors of CD8+ T cell-vesicle binding, pilot screen, LFA-1/ICAM-1 modulator project, MLPCN validation set, flow cytometry (AID 2523;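 active = response below a set limit, under 55% cells CD8-positive and vesicle-bound, and CD8 cells' 90th-percentile brightness under 279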;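 as to vesicle binding response: mean PE anti-B7-1 fluorescence of CD8+ cells relative to row control; 100% = QL9-loaded vesicles with DMSO vehicle in the same plate row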). Particulars: 2C mouse CD8+ T cells, at 7 µM, stronger effect = lower value; double positive events: measured here: CD8+/vesicle+ event percentage.
Test [7] concerns the target Integrin beta-1 (Homo sapiens) + Integrin alpha-4 (Homo sapiens) (UniProt P13612+P05556). Briefly: inhibition of HUTS-21 binding to VLA-4, pilot screen, VLA-4 allosteric modulator project, U937 cells, HUTS-21 mAb, flow cytometry, validation set (AID 2674;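 active = inhibition above 50%, about 3 SD of the validation set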;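 also: antibody binding induced by the VLA-4 ligand LDV present at three times its Kd; 0% = LDV ligand with antibody and no compound and 100% = antibody without LDV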). Conditions: HUTS-21 LIBS mAb binding, at 6.7 µM, stronger effect = higher value, binding induced by LDV ligand.
The nature of test [8]: superoxide lowering in aged yeast cells, pilot screen, validation compound set (AID 2706;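 active = superoxide response below 65% of plate, a cut near 3 SD across the whole screen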;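 also: yeast exposed to compound for one week at 30 degrees C before staining; 100% = mean of all compound wells on the same plate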). Conditions: S. cerevisiae aging, superoxide DHE fluorescence; at 10 µM, stronger effect = lower value.
Test [9] addresses Beta-adrenergic receptor kinase 1 (Homo sapiens) (UniProt P25098). In words: GRK2 binders displacing RNA aptamer, biochemical, validation, human GRK2, bead flow cytometry (AID 488806;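 active = aptamer binding inhibition above 30%, about 3 SD of noise from non-fluorescent compounds; inactive = inhibition at or below 30%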). Conditions: bead-bound GRK2, FAM-aptamer displacement, at 10 µM, stronger effect = higher value.
Test [10] concerns the target Beta-2 adrenergic receptor (Homo sapiens) (UniProt P07550). Briefly: beta2AR agonists driving receptor internalization, pilot screen, cell-based, FAP fluorogen, flow cytometry, validation set (AID 504459;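 active = percent response above 42, roughly 3 SD of non-fluorescent test compounds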;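 also: agonist-driven loss of surface beta2AR via internalization measured by FAP dye flow cytometry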). Conditions: Am2.2-beta2AR cells, FAP surface receptor flow cytometry; at 10 µM; stronger effect = higher value.
The target of test [11] is AP-2 complex subunit beta (Homo sapiens) (UniProt P63010). In words: inhibitors of arrestin peptide binding to AP2, pilot screen, biochemical, validation set, GST-AP2 beads, flow cytometry (AID 504541;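 active = inhibition above 54%, about 3 SD of non-fluorescent compounds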;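 also: AP2 carries R879A mutation and is captured from E. coli lysate; bead-bound FITC arrestin peptide fluorescence measuring arrestin peptide binding to AP2; 0% = DMSO wells and 100% = excess unlabeled arrestin peptide control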). Conditions: FITC arrestin peptide, at 10 µM, stronger effect = higher value, AP2 beta2 appendage fragment, R879A mutant.
AP-2 complex subunit beta (Homo sapiens), sequence (P63010 whole entry, looked up, the tested form may be a part, one chain of several): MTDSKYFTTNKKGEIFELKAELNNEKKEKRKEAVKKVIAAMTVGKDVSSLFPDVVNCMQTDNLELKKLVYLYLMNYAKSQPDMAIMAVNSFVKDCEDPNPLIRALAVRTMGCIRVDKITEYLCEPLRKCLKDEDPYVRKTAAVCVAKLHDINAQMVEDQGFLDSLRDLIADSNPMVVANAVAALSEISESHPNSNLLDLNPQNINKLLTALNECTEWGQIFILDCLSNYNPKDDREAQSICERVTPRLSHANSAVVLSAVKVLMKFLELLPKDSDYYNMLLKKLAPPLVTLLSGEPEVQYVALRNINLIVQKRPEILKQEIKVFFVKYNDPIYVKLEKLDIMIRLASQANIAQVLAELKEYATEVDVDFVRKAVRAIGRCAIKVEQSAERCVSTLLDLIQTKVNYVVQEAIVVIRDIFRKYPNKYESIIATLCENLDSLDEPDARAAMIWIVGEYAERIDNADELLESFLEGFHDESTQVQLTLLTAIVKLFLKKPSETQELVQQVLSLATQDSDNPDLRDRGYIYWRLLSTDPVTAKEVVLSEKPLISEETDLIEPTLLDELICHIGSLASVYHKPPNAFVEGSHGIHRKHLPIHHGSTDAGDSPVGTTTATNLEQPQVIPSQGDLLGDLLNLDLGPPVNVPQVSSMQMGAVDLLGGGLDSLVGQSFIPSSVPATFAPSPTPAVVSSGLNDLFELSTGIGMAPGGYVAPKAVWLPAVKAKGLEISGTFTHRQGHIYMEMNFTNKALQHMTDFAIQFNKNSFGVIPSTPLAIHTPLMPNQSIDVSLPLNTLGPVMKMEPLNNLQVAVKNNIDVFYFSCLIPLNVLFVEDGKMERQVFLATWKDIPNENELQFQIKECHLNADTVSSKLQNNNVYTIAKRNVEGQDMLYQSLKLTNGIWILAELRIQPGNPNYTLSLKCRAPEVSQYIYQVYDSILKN
Test [12] is described as follows: yeast V-ATPase proton transport modulators, S. cerevisiae, pHLuorin, HTS validation (AID 504600; in the data active = response above about 15%;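 also: plate controls were DMSO for no effect and reference compound for full effect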). Conditions: S. cerevisiae pHLuorin cytosolic pH, at 10 µM, stronger effect = higher value.
Test [13] has as its system anti-desmoglein-3 scFv antibody binding to human DSG3. Briefly: inhibitors of anti-DSG3 scFv binding to DSG3, pilot screen, biochemical, validation compound set, bead-based, flow cytometry (AID 588368;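 active = binding below the plate cutoff, the plate median minus 3 SD, with a reading above zero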;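 also: signal is the median channel fluorescence of bead-bound GFP antibody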). Conditions: Protein G beads, DSG3-Fc, scFv-GFP binding, at 10 µM, stronger effect = lower value.
A short description of test [14]: inhibitors of fungal efflux pumps CDR1, CDR2, MDR1, pilot screen, validation compound set, multiplex, phenotypic (AID 588506).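 Also: Nile Red retained in cells so higher fluorescence means more efflux inhibition; 0 = negative control wells and 1 = enniatin B 25 µM full block.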 Conditions: S. cerevisiae pump-expressing triplex, Nile Red efflux flow cytometry; at 10 µM; stronger effect = higher value; the pumps come from Candida albicans.
Test [15] deals with ATP-binding cassette sub-family B member 6 (Homo sapiens) (UniProt Q9NP58). In words: ABCB6 transporter inhibitors, pilot screen, K562-ABCB6 cells, flow cytometry, validation set (AID 588550;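 active = inhibition above the screen-wide mean plus 3 SD, about 51%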;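 also: 0% = DMSO wells and 100% = benzethonium chloride 70 µM positive control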). Particulars: K562-ABCB6 porphyrin accumulation, 1 h, at 10 µM, stronger effect = higher value.
ATP-binding cassette sub-family B member 6 (Homo sapiens), sequence (Q9NP58 whole entry, looked up): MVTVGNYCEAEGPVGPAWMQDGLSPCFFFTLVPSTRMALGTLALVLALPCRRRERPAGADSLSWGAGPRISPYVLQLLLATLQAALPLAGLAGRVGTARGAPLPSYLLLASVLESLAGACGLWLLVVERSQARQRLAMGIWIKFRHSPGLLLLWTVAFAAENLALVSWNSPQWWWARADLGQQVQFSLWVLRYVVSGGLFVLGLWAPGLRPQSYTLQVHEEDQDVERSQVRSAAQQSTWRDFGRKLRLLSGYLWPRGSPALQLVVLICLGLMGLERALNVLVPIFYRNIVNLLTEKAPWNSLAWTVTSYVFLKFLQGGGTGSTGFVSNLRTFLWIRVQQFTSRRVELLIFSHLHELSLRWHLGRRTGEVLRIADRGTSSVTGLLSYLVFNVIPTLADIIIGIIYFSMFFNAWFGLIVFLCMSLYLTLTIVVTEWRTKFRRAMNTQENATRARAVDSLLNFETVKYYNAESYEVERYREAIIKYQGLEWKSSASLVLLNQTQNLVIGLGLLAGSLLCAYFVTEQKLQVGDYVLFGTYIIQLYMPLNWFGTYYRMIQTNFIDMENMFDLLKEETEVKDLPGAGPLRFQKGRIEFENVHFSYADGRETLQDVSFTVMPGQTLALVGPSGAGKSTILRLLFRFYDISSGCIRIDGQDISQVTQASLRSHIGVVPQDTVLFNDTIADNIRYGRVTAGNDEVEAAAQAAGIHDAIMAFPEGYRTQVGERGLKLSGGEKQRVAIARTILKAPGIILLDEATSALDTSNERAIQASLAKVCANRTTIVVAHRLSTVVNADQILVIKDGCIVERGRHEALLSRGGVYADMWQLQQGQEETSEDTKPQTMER
A short description of test [16]: promoters of myeloid differentiation in arrested cells, primary screen, cell-based, GFP/MAC1 double positive, flow cytometry, validation set (AID 588685;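 active = differentiation response of at least 50%, scaled between solvent and reference control, from cells with both markers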;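 also: compound exposure lasts four days before antibody staining and flow analysis; 0% = DMSO wells and 100% = 5 µM fulvestrant positive control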). Particulars: ER-HoxA9 marrow cells, stronger effect = higher value, normalized: vehicle 0, fulvestrant 100.

Results filed as inconclusive are left out. The source made the active and inactive calls.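 The calls were made as follows, unless noted: active = efflux inhibition above 0.42, the validation set average plus 4 SD; inconclusive = no clear call, values can overlap the other calls; inactive = the rest.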

Integrin beta-1 (Homo sapiens) + Integrin alpha-4 (Homo sapiens), sequence (P05556 whole entry, looked up): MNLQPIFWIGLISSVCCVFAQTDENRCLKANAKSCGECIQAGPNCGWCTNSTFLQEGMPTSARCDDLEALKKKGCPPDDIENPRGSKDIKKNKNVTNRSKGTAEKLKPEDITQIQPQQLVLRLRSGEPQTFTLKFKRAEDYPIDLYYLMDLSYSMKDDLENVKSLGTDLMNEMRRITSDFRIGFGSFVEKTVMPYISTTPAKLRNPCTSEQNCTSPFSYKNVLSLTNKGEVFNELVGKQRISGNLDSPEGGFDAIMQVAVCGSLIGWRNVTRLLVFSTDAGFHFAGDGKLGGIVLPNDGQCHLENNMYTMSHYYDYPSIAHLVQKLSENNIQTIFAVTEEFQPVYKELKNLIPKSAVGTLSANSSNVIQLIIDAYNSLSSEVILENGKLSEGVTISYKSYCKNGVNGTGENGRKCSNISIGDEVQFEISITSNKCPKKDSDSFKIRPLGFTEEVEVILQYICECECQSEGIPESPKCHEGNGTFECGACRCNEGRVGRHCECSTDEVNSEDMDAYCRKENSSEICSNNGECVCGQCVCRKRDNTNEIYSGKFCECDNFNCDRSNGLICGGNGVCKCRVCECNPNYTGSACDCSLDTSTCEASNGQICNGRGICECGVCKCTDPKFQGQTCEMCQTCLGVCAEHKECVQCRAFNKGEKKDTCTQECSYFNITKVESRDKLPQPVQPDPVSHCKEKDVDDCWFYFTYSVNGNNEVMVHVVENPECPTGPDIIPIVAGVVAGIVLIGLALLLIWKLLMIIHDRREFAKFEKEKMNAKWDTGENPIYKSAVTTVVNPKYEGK
Integrin beta-1 (Homo sapiens) + Integrin alpha-4 (Homo sapiens), sequence (P13612 whole entry, looked up): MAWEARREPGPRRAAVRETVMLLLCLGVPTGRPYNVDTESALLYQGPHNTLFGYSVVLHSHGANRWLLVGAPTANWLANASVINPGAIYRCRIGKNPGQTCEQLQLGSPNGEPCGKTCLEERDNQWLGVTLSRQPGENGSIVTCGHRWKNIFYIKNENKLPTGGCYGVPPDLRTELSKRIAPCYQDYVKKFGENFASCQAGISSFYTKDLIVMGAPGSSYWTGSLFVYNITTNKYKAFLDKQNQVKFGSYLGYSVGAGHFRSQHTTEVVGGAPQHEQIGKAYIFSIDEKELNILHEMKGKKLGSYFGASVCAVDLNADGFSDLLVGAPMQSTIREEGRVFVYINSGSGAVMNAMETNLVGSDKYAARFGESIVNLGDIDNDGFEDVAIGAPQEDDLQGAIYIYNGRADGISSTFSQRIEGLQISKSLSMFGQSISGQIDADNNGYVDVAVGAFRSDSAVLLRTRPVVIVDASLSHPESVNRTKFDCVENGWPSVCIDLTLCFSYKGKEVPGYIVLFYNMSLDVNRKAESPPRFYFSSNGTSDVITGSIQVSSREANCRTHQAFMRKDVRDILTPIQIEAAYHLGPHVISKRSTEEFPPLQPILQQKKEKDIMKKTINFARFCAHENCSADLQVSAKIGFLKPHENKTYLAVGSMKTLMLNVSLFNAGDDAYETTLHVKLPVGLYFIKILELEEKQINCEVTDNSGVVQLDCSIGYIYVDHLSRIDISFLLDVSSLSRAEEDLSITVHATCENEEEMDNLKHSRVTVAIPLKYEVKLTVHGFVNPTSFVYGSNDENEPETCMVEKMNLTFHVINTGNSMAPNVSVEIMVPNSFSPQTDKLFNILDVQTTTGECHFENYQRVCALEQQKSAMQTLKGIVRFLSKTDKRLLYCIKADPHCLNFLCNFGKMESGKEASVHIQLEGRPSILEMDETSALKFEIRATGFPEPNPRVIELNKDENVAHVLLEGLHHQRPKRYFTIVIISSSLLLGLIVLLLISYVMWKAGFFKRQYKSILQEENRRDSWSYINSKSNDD
Beta-adrenergic receptor kinase 1 (Homo sapiens), sequence (P25098 whole entry, looked up): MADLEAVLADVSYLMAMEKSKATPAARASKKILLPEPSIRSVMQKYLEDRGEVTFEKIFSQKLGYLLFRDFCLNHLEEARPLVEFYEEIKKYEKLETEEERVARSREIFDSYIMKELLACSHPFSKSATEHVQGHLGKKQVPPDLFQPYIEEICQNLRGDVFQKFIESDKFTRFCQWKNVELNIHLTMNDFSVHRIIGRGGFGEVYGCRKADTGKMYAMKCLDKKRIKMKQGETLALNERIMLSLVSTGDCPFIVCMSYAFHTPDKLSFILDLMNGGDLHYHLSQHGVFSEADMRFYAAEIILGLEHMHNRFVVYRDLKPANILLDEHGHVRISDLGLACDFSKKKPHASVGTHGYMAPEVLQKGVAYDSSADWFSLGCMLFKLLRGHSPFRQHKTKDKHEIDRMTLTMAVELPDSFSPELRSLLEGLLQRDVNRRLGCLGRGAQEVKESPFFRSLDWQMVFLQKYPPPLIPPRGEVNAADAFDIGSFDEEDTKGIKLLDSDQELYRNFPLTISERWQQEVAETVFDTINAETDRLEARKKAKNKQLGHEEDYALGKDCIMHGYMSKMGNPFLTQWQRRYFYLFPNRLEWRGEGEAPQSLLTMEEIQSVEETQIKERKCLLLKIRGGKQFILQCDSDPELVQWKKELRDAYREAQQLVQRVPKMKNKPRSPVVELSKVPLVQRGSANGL
Beta-2 adrenergic receptor (Homo sapiens), sequence (P07550 whole entry, looked up): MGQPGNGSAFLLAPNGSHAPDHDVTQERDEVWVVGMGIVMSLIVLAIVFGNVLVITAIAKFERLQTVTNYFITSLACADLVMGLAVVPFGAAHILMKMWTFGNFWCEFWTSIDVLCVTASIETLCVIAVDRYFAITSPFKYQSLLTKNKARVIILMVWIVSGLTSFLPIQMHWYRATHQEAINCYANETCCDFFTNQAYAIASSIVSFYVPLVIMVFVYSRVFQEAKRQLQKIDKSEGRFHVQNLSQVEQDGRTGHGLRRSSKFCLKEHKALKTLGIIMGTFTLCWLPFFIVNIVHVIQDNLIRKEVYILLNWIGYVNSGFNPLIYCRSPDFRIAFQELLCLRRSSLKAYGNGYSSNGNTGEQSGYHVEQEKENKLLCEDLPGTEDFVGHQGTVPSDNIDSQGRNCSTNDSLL

`CC(C)C[C@H](NC(=O)NC(C)C)C(=O)O`: the percent of DMSO control GFP in test [1] is 103% (inactive). Further, the results for the GFP response vs DMSO in [2] and in test [4] were 105% (inactive) and 95.9% (inactive), respectively. Also, in test [3], the percent response of DMSO control is 95.5% (inactive). Further, in [5], the GFP response, % of DMSO is 99.8% (inactive). Further, the double positive events in [6] is 60.1%. Besides, the vesicle binding response in [6] is 136% (inactive). The inhibition (as a rule, the drop in the measured response relative to a control, in per cent) in test [7] was 9.63% (inactive); in test [11] it was -6.27% (inactive); in [15], 0% (inactive). In addition, the superoxide response (% of plate) in test [8] was 111% (inactive). The aptamer binding inhibition in test [9] was -1% (inactive). Moreover, the results for the response in test [10] and in test [12] were 2.78% (inactive) and -3.73% (inactive), respectively. The binding (% of control) in [13] was 96.8% (inactive). Also, in test [14], the efflux inhibition (fraction of control) is -0.12 (inactive). The differentiation response in test [16] was -10.4% (inactive).
Turning to `Cn1c(=O)c2c(ncn2Cc2ccccc2)n(C)c1=O`, in test [1], the percent of DMSO control GFP is 100% (inactive). In addition, the GFP response vs DMSO in test [2] was 105% (inactive); in test [4] it was 103% (inactive). The percent response of DMSO control in [3] is 88.6% (inactive). In addition, the GFP response, % of DMSO in test [5] is 109% (inactive). This molecule also had a double positive events in test [6] of 65.2%. In test [6], the vesicle binding response is 182% (inactive). Also, the values for the inhibition in test [7] and in test [15] were -1.97% (inactive) and 6% (inactive), respectively. The superoxide response (% of plate) in test [8] was 96.4% (inactive). Moreover, the aptamer binding inhibition in [9] was 0% (inactive). In addition, the response is -23% (inactive) in [10] and -0.4% (inactive) in test [12]. Also, the binding (% of control) in test [13] is 104% (inactive). Besides, the efflux inhibition (fraction of control) in test [14] was 0 (inactive). Besides, the differentiation response in test [16] is -16.8% (inactive).
With `CCOC(=O)C1(CCCc2ccccc2)CCN(C2CCN(C(C)=O)CC2)CC1`, in [1], the percent of DMSO control GFP was 97.1% (inactive). The GFP response vs DMSO was 101% (inactive) in test [2] and 92.3% (inactive) in test [4]. In addition, the percent response of DMSO control in test [3] was 99.8% (inactive). Further, the GFP response, % of DMSO in test [5] is 92.4% (inactive). This molecule also registered a double positive events in test [6] of 52%. Further, the vesicle binding response in test [6] was 138% (inactive). Besides, the inhibition is -12.4% (inactive) in [7], 12.5% (inactive) in test [11] and 9% (inactive) in test [15]. For the same molecule, the superoxide response (% of plate) in test [8] is 103% (inactive). In addition, in test [9], the aptamer binding inhibition was 9% (inactive). The response in [12] is -6.58% (inactive). For the same molecule, the binding (% of control) in [13] is 109% (inactive). Also, in test [14], the efflux inhibition (fraction of control) is 0.37 (inactive). In addition, the differentiation response in test [16] was -13.1% (inactive).
As to `O=C(O)/C=C/c1ccc(O)c(O)c1`, the percent of DMSO control GFP in test [1] was 101% (inactive). Further, the values for the GFP response vs DMSO in [2] and in test [4] were 104% (inactive) and 95.4% (inactive), respectively. Moreover, the percent response of DMSO control in test [3] is 106% (inactive). In test [5], the GFP response, % of DMSO is 99.9% (inactive). The same molecule came in with a double positive events in [6] of 52.4%. The vesicle binding response in test [6] was 173% (inactive). Besides, the inhibition was 23.1% (inactive) in [7], 4.2% (inactive) in [11] and 4% (inactive) in test [15]. Besides, the superoxide response (% of plate) in test [8] was 106% (inactive). In [9], the aptamer binding inhibition is 8% (inactive). For the same molecule, the response in test [12] is -0.83% (inactive). Moreover, the binding (% of control) in test [13] was 95.4% (inactive). Also, the efflux inhibition (fraction of control) in test [14] was 0.18 (inactive). The differentiation response in [16] is -0.2% (inactive).
Take `COc1ccc2[nH]cc(CCNC(=O)C3CCCNC3=O)c2c1` (stereo unspecified): in [1], the percent of DMSO control GFP was 103% (inactive). Further, the GFP response vs DMSO in [2] was 97.9% (inactive); in test [4], 104% (inactive). For the same molecule, the percent response of DMSO control in test [3] was 104% (inactive). In test [5], the GFP response, % of DMSO was 105% (inactive). Moreover, in [6], the double positive events is 57.5%. Further, the vesicle binding response in [6] was 218% (inactive). Besides, the inhibition was -2.11% (inactive) in test [7], -18.5% (inactive) in test [11] and 7% (inactive) in test [15]. In addition, the superoxide response (% of plate) in [8] was 100% (inactive). Further, the aptamer binding inhibition in test [9] is -7% (inactive). In test [12], the response was 2.02% (inactive). Further, the binding (% of control) in [13] was 103% (inactive). Besides, the efflux inhibition (fraction of control) in [14] was -0.24 (inactive). In addition, the differentiation response in [16] is 6.26% (inactive).
